Source: PubChem BioAssay
The list is not random: actives were taken first. Their share in the collection is about 3.5%.
Pf apPOL block – Pf-apPOL DNA polymerase inhibition. 210,000 tested, 0.25% active. AID 1794808. Recombinant Pf-apPOL, molecular beacon fluorescence, 1.5 h. inhibition, % at 10 µM
mHTT CaM bind – mHTT-calmodulin interaction abrogation; P42858; AlphaScreen His-mHTT/GST-CaM binding, luminescence; inhibition, % at 15 µM; 190,000 tested, 3.6% active;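 further: 0% = both proteins with DMSO and 100% = one protein alone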
Target sequence (P42858 whole entry, looked up, stated change not applied): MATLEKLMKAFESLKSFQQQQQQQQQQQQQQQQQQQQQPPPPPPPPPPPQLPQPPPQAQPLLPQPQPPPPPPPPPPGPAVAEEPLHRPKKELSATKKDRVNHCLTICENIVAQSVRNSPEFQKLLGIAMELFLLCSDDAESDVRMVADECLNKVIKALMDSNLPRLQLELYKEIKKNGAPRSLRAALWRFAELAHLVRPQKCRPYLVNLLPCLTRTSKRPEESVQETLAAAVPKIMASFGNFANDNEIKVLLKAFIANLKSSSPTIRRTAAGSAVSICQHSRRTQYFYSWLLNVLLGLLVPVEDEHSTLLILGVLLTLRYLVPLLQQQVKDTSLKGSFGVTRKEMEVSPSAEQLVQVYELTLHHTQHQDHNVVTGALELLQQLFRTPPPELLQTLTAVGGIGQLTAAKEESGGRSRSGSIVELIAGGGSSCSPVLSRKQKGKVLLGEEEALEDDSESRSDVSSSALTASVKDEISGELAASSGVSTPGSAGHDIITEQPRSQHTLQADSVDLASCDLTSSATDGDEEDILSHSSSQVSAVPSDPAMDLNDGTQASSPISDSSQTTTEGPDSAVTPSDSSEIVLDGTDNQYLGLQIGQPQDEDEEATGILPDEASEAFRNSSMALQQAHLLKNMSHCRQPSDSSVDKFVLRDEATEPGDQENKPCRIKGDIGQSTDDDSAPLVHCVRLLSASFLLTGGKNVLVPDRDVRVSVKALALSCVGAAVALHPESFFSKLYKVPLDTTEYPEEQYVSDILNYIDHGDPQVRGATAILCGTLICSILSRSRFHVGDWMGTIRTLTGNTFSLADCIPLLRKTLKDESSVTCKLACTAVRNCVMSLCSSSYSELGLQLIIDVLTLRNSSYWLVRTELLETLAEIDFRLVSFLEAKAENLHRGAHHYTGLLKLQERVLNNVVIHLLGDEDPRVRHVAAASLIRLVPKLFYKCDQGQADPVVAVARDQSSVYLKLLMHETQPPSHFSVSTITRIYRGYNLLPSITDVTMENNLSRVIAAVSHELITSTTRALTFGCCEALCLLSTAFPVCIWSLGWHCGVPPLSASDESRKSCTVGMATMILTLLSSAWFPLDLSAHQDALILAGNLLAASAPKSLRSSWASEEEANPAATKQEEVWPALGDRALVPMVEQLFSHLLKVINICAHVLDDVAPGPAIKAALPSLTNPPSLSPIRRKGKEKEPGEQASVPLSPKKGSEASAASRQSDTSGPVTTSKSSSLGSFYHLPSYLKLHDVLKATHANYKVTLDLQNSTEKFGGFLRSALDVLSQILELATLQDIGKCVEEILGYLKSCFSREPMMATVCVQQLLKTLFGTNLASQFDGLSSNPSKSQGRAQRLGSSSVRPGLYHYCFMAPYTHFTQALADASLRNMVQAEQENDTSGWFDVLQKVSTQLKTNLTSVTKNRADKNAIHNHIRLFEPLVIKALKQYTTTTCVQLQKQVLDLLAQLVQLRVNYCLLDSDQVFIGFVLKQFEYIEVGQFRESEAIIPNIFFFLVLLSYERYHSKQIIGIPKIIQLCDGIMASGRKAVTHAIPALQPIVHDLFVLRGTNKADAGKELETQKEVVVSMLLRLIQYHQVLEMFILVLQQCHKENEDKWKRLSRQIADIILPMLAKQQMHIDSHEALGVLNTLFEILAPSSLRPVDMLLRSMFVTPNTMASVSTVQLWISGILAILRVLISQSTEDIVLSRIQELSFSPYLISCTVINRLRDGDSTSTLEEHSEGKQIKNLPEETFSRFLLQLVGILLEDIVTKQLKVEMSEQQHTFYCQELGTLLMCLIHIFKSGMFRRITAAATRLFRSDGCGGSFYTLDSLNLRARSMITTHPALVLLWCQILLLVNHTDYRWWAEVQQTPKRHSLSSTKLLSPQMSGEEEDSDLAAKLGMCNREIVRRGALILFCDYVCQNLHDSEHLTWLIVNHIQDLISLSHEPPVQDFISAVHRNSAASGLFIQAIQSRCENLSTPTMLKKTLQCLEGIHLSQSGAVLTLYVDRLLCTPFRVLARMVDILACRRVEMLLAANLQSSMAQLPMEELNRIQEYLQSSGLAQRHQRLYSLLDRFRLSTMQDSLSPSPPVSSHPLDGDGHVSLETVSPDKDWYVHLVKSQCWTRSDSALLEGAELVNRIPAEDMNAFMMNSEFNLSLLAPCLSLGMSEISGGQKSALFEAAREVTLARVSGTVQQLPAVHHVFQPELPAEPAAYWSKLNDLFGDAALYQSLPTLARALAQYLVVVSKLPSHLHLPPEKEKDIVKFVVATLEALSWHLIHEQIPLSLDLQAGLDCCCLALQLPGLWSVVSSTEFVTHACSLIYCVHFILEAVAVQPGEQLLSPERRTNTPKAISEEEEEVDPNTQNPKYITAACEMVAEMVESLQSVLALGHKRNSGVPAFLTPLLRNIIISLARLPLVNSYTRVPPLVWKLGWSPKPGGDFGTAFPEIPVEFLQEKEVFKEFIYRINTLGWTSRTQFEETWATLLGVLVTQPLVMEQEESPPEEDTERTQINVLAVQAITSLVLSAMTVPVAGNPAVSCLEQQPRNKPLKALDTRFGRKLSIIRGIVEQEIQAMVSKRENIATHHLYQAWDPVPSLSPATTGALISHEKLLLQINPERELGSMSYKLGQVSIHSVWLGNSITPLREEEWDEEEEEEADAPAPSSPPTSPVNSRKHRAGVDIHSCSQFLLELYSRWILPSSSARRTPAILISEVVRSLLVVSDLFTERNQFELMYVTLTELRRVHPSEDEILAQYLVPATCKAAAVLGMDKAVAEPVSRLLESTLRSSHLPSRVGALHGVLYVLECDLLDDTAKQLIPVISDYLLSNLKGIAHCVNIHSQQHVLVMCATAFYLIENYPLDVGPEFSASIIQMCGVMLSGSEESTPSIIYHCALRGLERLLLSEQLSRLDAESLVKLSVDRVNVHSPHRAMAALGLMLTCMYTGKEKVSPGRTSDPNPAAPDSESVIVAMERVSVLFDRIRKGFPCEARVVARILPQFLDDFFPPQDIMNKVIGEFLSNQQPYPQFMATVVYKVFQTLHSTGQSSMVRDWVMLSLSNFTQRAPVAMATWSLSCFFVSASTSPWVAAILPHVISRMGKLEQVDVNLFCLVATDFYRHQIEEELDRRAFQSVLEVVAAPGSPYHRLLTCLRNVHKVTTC
Starred values were filed as active, the others as inactive; ! = not active in a repeat. No stated cut-off is given here; in the data, active means inhibition above about 50%; inactive means the rest.

O=C(NC1CC2CC1N(C(=O)CCc1ccccc1)C2)c1ccccc1 (centres undefined) was read as Pf apPOL block -2 and mHTT CaM bind 4.
`CCO/C=C1\c2cc([N+](=O)[O-])ccc2-c2c1cc([N+](=O)[O-])cc2[N+](=O)[O-]` gave Pf apPOL block -5 and mHTT CaM bind 74*.
`CC1=C(C(=O)Nc2cccc(C(F)(F)F)c2)C(c2ccc(N(C)C)cc2)C2=C(CCCC2=O)N1` (centres undefined) gave Pf apPOL block -3 and mHTT CaM bind 57*.
For Cc1cccc(-n2c(N)cc(=O)nc2SC(C)C(=O)Nc2ccc(S(N)(=O)=O)cc2)c1 (centres undefined) the results were Pf apPOL block -5 and mHTT CaM bind 14.
`COCCOC(=O)c1c2c(n3cc4ccccc4cc13)C(=O)c1ccccc1C2=O` gave Pf apPOL block -3 and mHTT CaM bind -1.
`CC1=Nc2ccccc2C1=Cc1sc(=O)n(-c2ccccc2)c1O` gave Pf apPOL block 4 and mHTT CaM bind 26.
COc1cc(OC)c2ccc(=O)oc2c1C(CCN1CCCC1)c1ccc(N(C)C)cc1 (centres undefined) was read as Pf apPOL block 0 and mHTT CaM bind 46.
O=C(O)c1cccc2c1NC(c1ccc([N+](=O)[O-])cc1)C1CC=CC21 (centres undefined) was read as Pf apPOL block -5 and mHTT CaM bind 66*.
O=C(c1ccc(Oc2ccccc2)cc1)N1CC(c2nc3ccccc3[nH]2)C1 was read as Pf apPOL block -28 and mHTT CaM bind 100*.
For CCCCNC(=O)c1n[nH]c2c1CN(C(=O)c1cccc(C)c1)CC2 the results were Pf apPOL block 6 and mHTT CaM bind -6.
`N#CC1=C(N)Oc2c(oc(CO)cc2=O)C1c1ccncc1` (centres undefined) gave Pf apPOL block 3 and mHTT CaM bind 1.
For O=C1C(=O)N(Cc2ccc(Cl)cc2)c2ccc(Cl)cc21 the results were Pf apPOL block -7 and mHTT CaM bind 78*!.
CN(CC(=O)NC1CCCCC1)S(=O)(=O)c1ccc2[nH]c3c(c2c1)CCCC3 was read as Pf apPOL block 0 and mHTT CaM bind 97*.
CN1CCc2c(C#N)c(N3CCOCC3)nc(N3CCCC3)c2C1 was read as Pf apPOL block -4 and mHTT CaM bind 0.
Screening O=C(COc1ccccc1)N1CC2CN(S(=O)(=O)c3ccc(F)cc3)CC(C1)O2 returned Pf apPOL block -3 and mHTT CaM bind -1.
Screening O=C1Nc2ccccc2Oc2cc([N+](=O)[O-])cc(Oc3ccc(Cl)cc3)c21 returned Pf apPOL block -2 and mHTT CaM bind 51*.
COc1ccc(C=C2Oc3c(ccc4c3CN(c3ccc5c(c3)OCCO5)CO4)C2=O)cc1OC was read as Pf apPOL block 3 and mHTT CaM bind 3.
Screening COc1ccc([N+](=O)[O-])cc1CSc1nnnn1Cc1ccccc1 returned Pf apPOL block 0 and mHTT CaM bind 2.
For O=S(=O)(O)c1ccc(-c2nnc(-c3ccccn3)nc2-c2ccc(S(=O)(=O)O)o2)o1 the results were mHTT CaM bind 100*.
For CC1CCc2onc(C(=O)N(CCCN3CCOCC3)Cc3ccco3)c2C1 (centres undefined) the results were Pf apPOL block -1 and mHTT CaM bind 4.
COc1cc(/C=N/O)c([N+](=O)[O-])cc1OC was read as mHTT CaM bind inactive.
Screening Cc1cc(=O)n(C)c(SCc2cccc(C(F)(F)F)c2)n1 returned Pf apPOL block -6 and mHTT CaM bind -17.
Screening c1ccc2c(Cc3c[nH]c4ccc(-c5ccncc5)cc34)c[nH]c2c1 returned Pf apPOL block 3 and mHTT CaM bind 100*.
Screening CC(=O)NC(=O)CSc1nc2ccccc2s1 returned Pf apPOL block -4 and mHTT CaM bind -1.
For COc1cccc(C2CC(c3ccc(C)cc3)Nc3ncnn32)c1OC (centres undefined) the results were Pf apPOL block -6 and mHTT CaM bind 14.
`Cc1ccc(C2=NNC(C)(CC(=O)Nc3ccccc3)S2)cc1` (centres undefined) gave Pf apPOL block 1 and mHTT CaM bind 72*.
O=[N+]([O-])c1ccc(C2Nc3c(Cl)cccc3C3C=CCC32)cc1 (centres undefined) was read as Pf apPOL block 19 and mHTT CaM bind 18.
`COc1cc(NC(=O)C2CCCN(c3nnc4c(Cl)cccn34)C2)cc(OC)c1` (centres undefined) gave Pf apPOL block -1 and mHTT CaM bind 12.
`OCCNCCOc1ccc(Br)cc1` gave Pf apPOL block -5 and mHTT CaM bind -3.
`O=C(Nc1cccnc1)C(=O)Nc1cccnc1` gave Pf apPOL block -5 and mHTT CaM bind 82*.
COC(=O)C1CN(Cc2ccc(F)cc2)CCS(=O)(=O)N1Cc1ccc(C)cc1 (centres undefined) was read as Pf apPOL block -2 and mHTT CaM bind 50*.
Screening CCSc1nnc(NC(=O)Cc2csc(Nc3cccc(C(F)(F)F)c3)n2)s1 returned Pf apPOL block -9 and mHTT CaM bind 11.
`Cc1cccc(C(=O)N2CCCC(C(=O)Nc3ccc(CN4CCCC4)cc3)C2)c1` (centres undefined) gave Pf apPOL block -11 and mHTT CaM bind 41.
`CN(C)c1ccc(C=NNc2cc(Cl)ccc2Cl)c(Cl)c1` gave Pf apPOL block -2.
